SMN2 splice up = qHTS Assay for Enhancers of SMN2 Splice Variant Expression | 210,000 compounds, 2.8% hits | HEK293 SMN2-luciferase splicing reporter, luminescence, 30-36 h | Potency, µM (series often up to 46.1 µM), for the others: at the top dose activity change, positive = activation, hits mostly activators; note: % of control where 0% means no effect; nearly all actives have a fitted effect of over 55% in size
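HEK293 cells carry an SMN2 minigene-luciferase reporter in which exon 7 inclusion puts luciferase in frame. Cells were seeded at 2000 cells/well, attached for 10-12 hours, then exposed to compounds for 30-36 hours at 37C before ONE-Glo luminescence.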
FLuc modulator = qHTS profiling assay for firefly luciferase inhibitor/activator using purifed enzyme and Km concentrations of substrates (counterscreen for miR-21 project) | Luciferin 4-monooxygenase (Photinus pyralis), P08659 | purified FLuc, Km substrates, luminescence inhibition | Potency, µM (doses to about 57.5 µM), for the others: top-dose activity change, negative = inhibition, most hits filed as inhibitors | 360,000 compounds, 6.9% hits | AID 588342, 2011;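 note: plate controls were vehicle for no effect and reference inhibitor for full effect; nearly all actives have a fitted effect of over 55% in size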
Target sequence (P08659 whole entry, looked up): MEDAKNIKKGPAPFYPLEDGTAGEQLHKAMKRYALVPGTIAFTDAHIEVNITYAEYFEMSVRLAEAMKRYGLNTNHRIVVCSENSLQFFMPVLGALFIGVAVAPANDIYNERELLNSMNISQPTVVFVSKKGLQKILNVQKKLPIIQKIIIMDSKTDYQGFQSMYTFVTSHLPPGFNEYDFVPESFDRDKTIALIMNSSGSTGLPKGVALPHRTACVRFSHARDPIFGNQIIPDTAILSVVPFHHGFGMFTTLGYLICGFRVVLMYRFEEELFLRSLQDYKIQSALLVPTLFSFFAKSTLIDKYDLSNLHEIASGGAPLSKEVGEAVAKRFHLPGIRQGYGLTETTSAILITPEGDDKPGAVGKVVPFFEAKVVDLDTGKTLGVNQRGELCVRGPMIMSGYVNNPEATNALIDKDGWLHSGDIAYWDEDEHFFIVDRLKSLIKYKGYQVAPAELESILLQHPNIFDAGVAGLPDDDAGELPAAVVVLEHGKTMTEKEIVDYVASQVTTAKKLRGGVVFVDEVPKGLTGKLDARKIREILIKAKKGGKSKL
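Purified P. pyralis luciferase, 10 nM final, with Km-level 10 uM D-luciferin and 10 uM ATP in 50 mM Tris acetate pH 7.5, 10 mM Mg acetate, 0.01% Tween-20, 0.05% BSA; 6-point qHTS titration about 60 µM downward; luminescence read.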
ELG1 genotox = qHTS screen for small molecules that induce genotoxicity in human embryonic kidney (HEK293T) cells expressing luciferase-tagged ELG1; HEK293T ELG1-luciferase reporter, luminescence, 16 h; Potency, µM (series often up to 46 µM), for inactives: top-dose activity change, positive = activation, hits mostly activators; 330,000 compounds, 1.3% hits; AID 504466, 2011; note: % of control where 0% means no effect; nearly all actives have a fitted effect of over 60% in size
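Luminescence read-out: rising ELG1-luciferase signal, reflecting elevated ELG1 protein under genetic stress, flags genotoxic compounds. Cells were treated for 16 hr at 37 °C before ONE-Glo detection.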
NPC1 prom act = qHTS Assay for NPC1 Promoter Activators; 320,000 compounds, 2.4% hits; AID 485313, 2010; Huh7 NPC1 promoter luciferase reporter, 24 h; Potency, µM (doses to about 9.22 µM), for inactives: at the highest dose activation, most hits filed as activators; note: % of control where 0% means no effect; nearly all actives have a fitted effect of over 60% in size
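Cells: Huh7 expressing luciferase under the NPC1 promoter, 1500/well. Seeded 2 h, compound added, incubated 24 h at 37 °C. Luciferase reagent, 10 min ambient, then luminescence.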
ELG1 repair inh = qHTS screen for small molecules that inhibit ELG1-dependent DNA repair in human embryonic kidney (HEK293T) cells expressing luciferase-tagged ELG1. Potency, µM (titrated, usually from 46.1 µM), for the others: top-dose activity change, negative = inhibition, hits mostly inhibitors. HEK293T ELG1-luciferase reporter, luminescence, 16 h; DNA damage induced by 5-fluorouridine. AID 504467, 2011. 330,000 compounds, 2.3% hits; note: % is set by controls: 0 for no effect and ±100 for the full control effect; nearly all actives have a fitted effect of over 55% in size
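HEK293T cells expressing luciferase-tagged ELG1 (2,000/well) received 5-Fluorouridine plus compound or DMSO for 16 hr at 37 °C. Luciferase was read by ONE-Glo luminescence after 30 min at room temperature.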
Rab9 prom act = qHTS Assay for Rab9 Promoter Activators; Huh7 Rab9 promoter-luciferase reporter, luminescence, 24 h; 320,000 compounds, 2.8% hits; AID 485297, 2010; Potency, µM (doses to about 9.22 µM), for the others: at the top dose activation, negative = inhibition, usual class: activators; note: % of control where 0% means no effect; nearly all actives have a fitted effect of over 60% in size
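Cells were plated at 1500 per well in reduced-serum medium with 10% FBS and left 2 h. Compound in DMSO was then added for 24 h at 37 °C. Reporter signal was read by luminescence after 10 min with luciferase detection reagent.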
Active calls of the source: *. An excerpt weighted towards active compounds, which were near 9.3% of everything screened. Calls come from the whole dose curve; as a rule, active = well fitted curve in the direction sought with a large enough effect; inconclusive = small, poorly fitted or top-dose-only effect, or another doubt; inactive = no such curve, though single readings can be large; an effect the other way counts as inactive or inconclusive. Potency is the fitted concentration of half-maximal effect.

`O=C(CCN1C(=O)[C@@H]2Cc3ccccc3CN2C1=O)Nc1cccc(F)c1` gave FLuc modulator 1%, ELG1 genotox 0%, NPC1 prom act 18%, ELG1 repair inh 0% and Rab9 prom act 1%.
`CNC(=O)C1CCC(Cn2c(=O)c3sccc3n(CC(=O)NCc3ccccc3)c2=O)CC1` (centres undefined) gave FLuc modulator 4%.
For CCCCC/C=C\C=C\[C@H](O)CCCCCCCC(=O)O the results were SMN2 splice up -6%.
For COc1ccc(-n2cc(C(=O)OCc3ccc(F)c(F)c3)c3ccccc3c2=O)cc1 the results were FLuc modulator -5%.
`O=C(c1ccncc1)N1CCN(S(=O)(=O)c2cccc(Cl)c2)CC1` gave FLuc modulator 0%, ELG1 genotox -5%, NPC1 prom act 2%, ELG1 repair inh 11% and Rab9 prom act -3%.
Cc1ccccc1Nc1nc(N)nc(COC(=O)c2cccn2C)n1 was read as SMN2 splice up 11µM*, FLuc modulator 17µM*, ELG1 genotox 16µM*, NPC1 prom act 3.5µM*, ELG1 repair inh inconclusive and Rab9 prom act inconclusive.
Screening COc1ccc(CNC(=O)Nc2ccccc2)cc1 returned FLuc modulator 19µM*, ELG1 genotox inconclusive, NPC1 prom act inconclusive, ELG1 repair inh inconclusive and Rab9 prom act 3.5µM*.
Screening CC(C)[C@H](NC(=O)c1ccccc1)C(=O)OCC(=O)N1CCCc2ccccc21 returned SMN2 splice up -15%, FLuc modulator 1%, ELG1 genotox -4%, NPC1 prom act -1%, ELG1 repair inh -12% and Rab9 prom act -3%.
CCc1ccc(NC(=O)c2ccc3nc(N)sc3c2)cc1 was read as SMN2 splice up inconclusive, FLuc modulator 12µM*, ELG1 genotox inconclusive, NPC1 prom act inconclusive, ELG1 repair inh inconclusive and Rab9 prom act inconclusive.
Screening O=C(c1cc2cc([N+](=O)[O-])ccc2oc1=O)n1cccn1 returned SMN2 splice up 0%, FLuc modulator -3%, ELG1 genotox -2%, NPC1 prom act -4%, ELG1 repair inh -13% and Rab9 prom act 4µM*.
For COc1ccccc1-c1cncnc1NCCc1cnc[nH]1 the results were SMN2 splice up -8%.
Screening C/C(=N\NC(=O)c1ccccc1[N+](=O)[O-])c1c(O)cc(C)oc1=O returned SMN2 splice up -24%, FLuc modulator -1%, ELG1 genotox 0%, NPC1 prom act 1%, ELG1 repair inh 9% and Rab9 prom act -9%.
Cc1ccc(-c2ccc(/C=C(\C#N)C(N)=S)n2C)cc1 was read as FLuc modulator 4.8µM*, ELG1 genotox 16%, NPC1 prom act inconclusive, ELG1 repair inh inconclusive and Rab9 prom act inconclusive.
For O=C(CN1C(=O)NC2(CCCC2)C1=O)NCCc1ccc(Cl)cc1Cl the results were ELG1 genotox 2%, NPC1 prom act -1%, ELG1 repair inh -11% and Rab9 prom act -3%.
Screening C/C(=N\NC(=O)c1ccccc1O)c1c(O)cc(C)oc1=O returned SMN2 splice up inconclusive, FLuc modulator 15µM*, ELG1 genotox 19%, NPC1 prom act 29%, ELG1 repair inh inconclusive and Rab9 prom act inconclusive.
For CCc1noc(C)c1C(=O)N1CCCSC1=Nc1ccccc1C(C)C the results were FLuc modulator -12%, ELG1 genotox -2%, NPC1 prom act 0%, ELG1 repair inh 4% and Rab9 prom act -7%.
O=C(Nc1ccc(Cl)cc1)OCc1cncs1 was read as SMN2 splice up -26%, FLuc modulator 15µM*, ELG1 genotox 7%, NPC1 prom act inconclusive, ELG1 repair inh inconclusive and Rab9 prom act inconclusive.
Screening COc1ccc2nc3sc(C(=O)NCCCN4CCc5ccccc5C4)cc3cc2c1 returned SMN2 splice up 1%, FLuc modulator 19µM*, ELG1 genotox 3%, NPC1 prom act 0%, ELG1 repair inh 3% and Rab9 prom act 10%.
For O=C(c1ccco1)N1CCN(C(=O)c2cnn3c(C(F)(F)F)cc(-c4cccs4)nc23)CC1 the results were FLuc modulator 7%, ELG1 genotox -11%, NPC1 prom act -7%, ELG1 repair inh 5.8µM* and Rab9 prom act 1%.
`COC(=O)c1[nH]c2ccc(C)cc2c1NC(=O)CN1CCN(C(=O)c2ccccc2)CC1` gave SMN2 splice up -18%, FLuc modulator 1%, ELG1 genotox -20%, NPC1 prom act -2%, ELG1 repair inh 21µM* and Rab9 prom act -3%.
Screening CCCCOC(=O)c1ccc(NC2=NS(=O)(=O)c3ccccc32)cc1 returned SMN2 splice up -10% and FLuc modulator -8%.
For CN1CCN(c2nc3ccccc3nc2C(C#N)S(=O)(=O)c2ccccc2)CC1 (centres undefined) the results were FLuc modulator 1%, ELG1 genotox -15%, NPC1 prom act -1%, ELG1 repair inh 8.2µM* and Rab9 prom act -2%.
O=C(NNc1c2ccccc2nc2ccccc12)c1ccccc1O was read as SMN2 splice up -15%, FLuc modulator inconclusive, ELG1 genotox -7%, NPC1 prom act 5%, ELG1 repair inh inconclusive and Rab9 prom act -2%.
Screening Cc1c(N=Cc2nc3ccccc3n2C)c(=O)n(-c2ccccc2)n1C returned SMN2 splice up 1%, FLuc modulator 1.5µM*, ELG1 genotox inconclusive, NPC1 prom act 0%, ELG1 repair inh inconclusive and Rab9 prom act 5%.
Screening CCN1C(=S)N[C@@H](c2cccs2)C(C(=O)OC)=C1C returned FLuc modulator 3%, ELG1 genotox -2%, NPC1 prom act -3%, ELG1 repair inh 2% and Rab9 prom act -3%.
O=C(c1ccccc1C(F)(F)F)N1CCN(S(=O)(=O)c2ccccc2)CC1 was read as SMN2 splice up -7%, FLuc modulator 2%, ELG1 genotox -6%, NPC1 prom act -2%, ELG1 repair inh 21µM* and Rab9 prom act 4%.

Bioassay records deposited in PubChem by National Center for Advancing Translational Sciences (NCATS).
